Several values for one entry are separate records, joined by “and”; a condition that tells them apart may be missing. Equal values may be shown once. Activity calls are given as the source filed them. The calls were made as follows: active = hit-call score of the fitted dose curve at least 0.9, where 1 is the maximum; inconclusive = response in the unintended direction; inactive = score below 0.9.
Tested on: rat CYP2B1, gene 24300
Assay: NVS_ADME_rCYP2B1: NovaScreen (NVS) CYP450-related Enzyme Activity (ADME) Assay for rat CYP2B1 (AID 2283117)
Description: NVS_ADME_rCYP2B1 is a biochemical, single-readout assay that uses extracted gene-proteins in a cell-free assay. Measurements were taken 0.75 hour after chemical dosing in a 96-well plate.NVS_ADME_rCYP2B1 is one of one assay component(s) measured or calculated from the NVS_ADME_rCYP2B1 assay. It is designed to make measurements of enzyme activity, a form of enzyme reporter, as detected with fluorescence intensity signals by Fluorescence technology.Data from the assay component NVS_ADME_rCYP2B1 was analyzed into 1 assay endpoint. This assay endpoint, NVS_ADME_rCYP2B1, was analyzed in the positive analysis fitting direction relative to Acetonitrile as the negative control and baseline of activity. Using a type of enzyme reporter, loss-of-signal activity can be used to understand changes in the enzymatic activity as they relate to the gene Cyp2b1. Furthermore, this assay endpoint can be referred to as a primary readout, because this assay has produced multiple assay endpoints where this one serves a enzymatic activity function. To generalize the intended target to other relatable targets, this assay endpoint is annotated to the cyp intended target family, where the subfamily is xenobiotic metabolism.
Binding assays used specific radioligands (tritiated, iodinated) with non-radioactive competitive displacement ligands in agonist or antagonist protocols (as indicated) and various reference compounds and inhibitors to titrate specific binding to receptors and transporters. Most enzyme assays (CYPs, kinases, phosphatases, proteases, HDACs) used recombinant protein and specific substrates (fluorescence mostly, some colorimetric and radioactive) and inhibitors, followed by a biochemical separation of substrate and product. All assays for the biochemical HTS were initially run in duplicate at a single concentration (10 uM for CYP450 assays and 25 uM for all others). Assay-chemical combinations meeting a pre-defined threshold (e.g., 30% inhibition and other criteria defined below) were then run in singleton concentration-response format with maximum concentration of 20 uM for CYPs and 50 uM for all others. Each assay was run with positive and negative controls, and concurrent controls on every plate. The follow-up (secondary) screen tested active chemical-pairs in concentration series, as well as a few additional assays not tested in the primary screen, some selected negative inactives, and several cases re-run in the concentration series for confirmatory purposes.

| Structure (SMILES) | outcome | AC50 |
| --- | --- | --- |
| CCOC(=O)CC(SP(=O)(OC)OC)C(=O)OCC (stereo not drawn) | inactive | – |
| CCc1cccc(C)c1N(C(=O)CCl)C(C)COC (stereo not drawn) | – | 6430 nM (active) |
| CCCOCC(=Nc1ccc(Cl)cc1C(F)(F)F)n1ccnc1 | – | 279 nM (active) |
| C[Si](Cn1cncn1)(c1ccc(F)cc1)c1ccc(F)cc1 | – | 37.1 nM (active) |
| CC(C1CC1)C(O)(Cn1cncn1)c1ccc(Cl)cc1 (stereo not drawn) | – | 401 nM (active) and 1.61 µM (active) |
| CCCCOC(=O)c1ccccc1C(=O)O | inactive | – |
| Nc1c(Cl)cc([N+](=O)[O-])cc1Cl | inactive | – |
| CCc1cccc(CC)c1N(COC)C(=O)CCl | – | 3440 nM (active) |
| CCOP(=S)(OCC)Oc1ccc([N+](=O)[O-])cc1 | – | 559 nM (active) |
| C=C(C)[C@H]1Cc2c(ccc3c2O[C@@H]2COc4cc(OC)c(OC)cc4[C@@H]2C3=O)O1 | inactive | – |
| FC(F)C(F)(F)OCC(Cn1cncn1)c1ccc(Cl)cc1Cl (stereo not drawn) | – | 452 nM (active) |
| CCOP(=S)(OCC)Oc1ccc2c(C)c(Cl)c(=O)oc2c1 | – | 914 nM (active) |
| CC(C)N(C(=O)SCC(Cl)=C(Cl)Cl)C(C)C | inactive | – |

— PubChem BioAssay (EPA / NIEHS)
